Inconclusive results are not listed. Unmarked numbers belong to inactive results. The source made the active and inactive calls. Calls come from the whole dose curve; as a rule, active = well fitted inhibition curve with a large enough effect; inconclusive = small, poorly fitted or top-dose-only effect; inactive = flat fitted curve, though single readings scatter.
% is set by controls: 0 for no effect and ±100 for the full control effect.
Note: nearly all actives have a fitted effect of over 60% in size.

In one experiment the test system is NIH3T3. The experiment in a line: Cytotoxic Profiling of Annotated Libraries Using Quantitative High-Throughput Screening (AID 1296008). Conditions: Five cell lines viability, CellTiter-Glo ATP luminescence, 48-72 h; max response: active compounds read low. The essentials:
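Cells exposed to compounds for 48 or 72 hr at 37 degrees Celsius. Viability read as ATP-coupled luminescence with CellTiter-Glo after 10 min at room temperature.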
Regarding `CC(=O)Oc1ccc(C)cc1`, the max response is 2.4%.
As for `CC(C)(C)NC[C@H](O)COc1nsnc1N1CCOCC1`, the max response is -2.25%.
Turning to `Cc1ncc(CO)c(C=O)c1O`, the max response is -38.1%.
`CN(C)CCN1C(=O)c2ccccc2N(C)c2ccccc21`: the max response is -0.0642%.
For `COc1cc(C)nc(-n2nc(C)cc2OC)n1`, the molecule was called inactive.
With `O=C1C(O)=C(O)C(=O)C(O)=C1O`, the max response was -17.6%.
`CCCCCCCCCCCCSCCOCCO`: the max response was -3.9%.
Same read-out and setting: the value for `COc1ccc(C(=O)c2ccccc2)c(O)c1` was 2.73%; that for `OC[C@H]1O[C@@H]2O[C@H]3[C@H](O)[C@@H](O)[C@@H](O[C@H]4[C@H](O)[C@@H](O)[C@@H](O[C@H]5[C@H](O)[C@@H](O)[C@@H](O[C@H]6[C@H](O)[C@@H](O)[C@@H](O[C@H]7[C@H](O)[C@@H](O)[C@@H](O[C@H]8[C@H](O)[C@@H](O)[C@@H](O[C@H]1[C@H](O)[C@H]2O)O[C@@H]8CO)O[C@@H]7CO)O[C@@H]6CO)O[C@@H]5CO)O[C@@H]4CO)O[C@@H]3CO` was -2.76%; that for `C#C[C@]1(OC(C)=O)CC[C@H]2[C@@H]3CCC4=C/C(=N/O)CC[C@@H]4[C@H]3CC[C@@]21CC` was 2.39%.
The same measure, in the same setting: the value for `CCCCCCCC/C=C\CCCCCCCCN` was -3%; that for `C#C[C@]1(O)CC[C@H]2[C@@H]3CCC4=CC(=O)CC[C@@H]4[C@H]3CC[C@@]21CC` was -3.66%.
In the case of `CN1CCC(OC(c2ccccc2)c2ccccc2)CC1`, the molecule was called inactive.
In the case of `CCN[C@@H]1C[C@H](N)[C@@H](OC2OC(CN)=CCC2N)[C@H](O)[C@H]1O[C@H]1OC[C@](C)(O)[C@H](NC)[C@H]1O` (stereo partly specified), the max response was -0.0944%.
Take `O=C(c1ccc(F)cc1)C1CCN(CCn2c(=S)[nH]c3ccccc3c2=O)CC1`: the max response is -46.6%.
Regarding `CC(=O)N[C@@H](CCC(=O)O)C(=O)O`, the call was inactive.
`CCCc1ncc(C[n+]2ccccc2C)c(N)n1`: the max response was 2.55%.
On to `COc1cc(O)c(C(=O)c2ccccc2)cc1S(=O)(=O)O`, for which the max response is 1.08%.
Consider `CCN(CC)CCOC(=O)C1(c2ccccc2)CCCC1`, for which the max response was 2.7%.
`CCC(Cc1c(I)cc(I)c(N)c1I)C(=O)O` (stereo unspecified): the max response is 2.99%.
Turning to `OC[C@H]1O[C@@H](Oc2ccc(O)cc2)[C@H](O)[C@@H](O)[C@@H]1O`, the max response was -45.3%.
On to `Cc1cccc(C)c1NC(=O)CN1CCCCCC1`, for which the max response was 1.11%.
With `Nc1ccc(S(=O)(=O)NCc2ccccc2)cc1`, the max response is -0.659%.
With `CCc1oc2ccccc2c1C(=O)c1cc(I)c(O)c(I)c1`, the max response is -1.15%.
Consider `O=C(O)CCNC(=O)c1ccccc1`, for which the max response was 0.555%.
Consider `CCCCC(CC)COC(=O)/C=C/c1ccc(OC)cc1` (stereo unspecified), for which the max response is -7.17%.
Turning to `COc1cc(NS(=O)(=O)c2ccc(N)cc2)ncn1`, the max response was -12.1%.

The subject of a further experiment is HEK293T. The experiment in a line: qHTS assay to identify novel small-molecules to repurpose for Merkel cell carcinoma treatment (AID 1296009). Note: potency is the fitted concentration of half-maximal effect. Conditions: MCC and control cell lines, CellTiter-Glo viability, 72 h; at 44.8 µM (top of the series) unless noted. The essentials:
(§1)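 Dose-response viability screen; 72 hr exposure at 37 degree celsius; CellTiter-Glo added, 10 min room temperature, luminescence read; RLUs scaled between no-cell and DMSO wells.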
Consider `O=C1C(O)=C(O)C(=O)C(O)=C1O`, for which the outcome was inactive.
As for `COc1ccc(C(=O)c2ccccc2)c(O)c1`, the molecule was called inactive.
Turning to `OC[C@H]1O[C@@H]2O[C@H]3[C@H](O)[C@@H](O)[C@@H](O[C@H]4[C@H](O)[C@@H](O)[C@@H](O[C@H]5[C@H](O)[C@@H](O)[C@@H](O[C@H]6[C@H](O)[C@@H](O)[C@@H](O[C@H]7[C@H](O)[C@@H](O)[C@@H](O[C@H]8[C@H](O)[C@@H](O)[C@@H](O[C@H]1[C@H](O)[C@H]2O)O[C@@H]8CO)O[C@@H]7CO)O[C@@H]6CO)O[C@@H]5CO)O[C@@H]4CO)O[C@@H]3CO`, the molecule was called inactive.
Regarding `CCN[C@@H]1C[C@H](N)[C@@H](OC2OC(CN)=CCC2N)[C@H](O)[C@H]1O[C@H]1OC[C@](C)(O)[C@H](NC)[C@H]1O` (stereo partly specified), the outcome is “inactive [at 0.588 µM]”.
For the molecule `CCN(CC)CCOC(=O)C1(c2ccccc2)CCCC1`, the molecule was called inactive.
As for `CCC(Cc1c(I)cc(I)c(N)c1I)C(=O)O` (stereo unspecified), the call was inactive.
In the case of `O=C(O)CCNC(=O)c1ccccc1`, the molecule was called inactive.

For the next experiment, the system named is MCC-13. The description is as above. Conditions: MCC and control cell lines, CellTiter-Glo viability, 72 h; series mostly up to 46 µM; activity change, negative = cytotoxicity: at the top concentration. The essentials:
as §1
As to `CC(=O)Oc1ccc(C)cc1`, the “activity change, negative = cytotoxicity” value was 3.96%.
As to `CC(C)(C)NC[C@H](O)COc1nsnc1N1CCOCC1`, the “activity change, negative = cytotoxicity” value was 8.89%.
On to `Cc1ncc(CO)c(C=O)c1O`, for which the “activity change, negative = cytotoxicity” value was 8.59%.
On to `CN(C)CCN1C(=O)c2ccccc2N(C)c2ccccc21`, for which the “activity change, negative = cytotoxicity” value was 2.08%.
Turning to `COc1cc(C)nc(-n2nc(C)cc2OC)n1`, the “activity change, negative = cytotoxicity” value is 1.98%.
Turning to `O=C1C(O)=C(O)C(=O)C(O)=C1O`, the “activity change, negative = cytotoxicity” value was 24.3%.
Take `CCCCCCCCCCCCSCCOCCO`: the “activity change, negative = cytotoxicity” value was 20%.
Regarding `COc1ccc(C(=O)c2ccccc2)c(O)c1`, the “activity change, negative = cytotoxicity” value was 1.42%.
On the same count and under the same terms, to `OC[C@H]1O[C@@H]2O[C@H]3[C@H](O)[C@@H](O)[C@@H](O[C@H]4[C@H](O)[C@@H](O)[C@@H](O[C@H]5[C@H](O)[C@@H](O)[C@@H](O[C@H]6[C@H](O)[C@@H](O)[C@@H](O[C@H]7[C@H](O)[C@@H](O)[C@@H](O[C@H]8[C@H](O)[C@@H](O)[C@@H](O[C@H]1[C@H](O)[C@H]2O)O[C@@H]8CO)O[C@@H]7CO)O[C@@H]6CO)O[C@@H]5CO)O[C@@H]4CO)O[C@@H]3CO` belongs 0.863%; to `C#C[C@]1(OC(C)=O)CC[C@H]2[C@@H]3CCC4=C/C(=N/O)CC[C@@H]4[C@H]3CC[C@@]21CC`, -22.2%; to `CCOC(=O)c1c(N)sc2c1CCN(Cc1ccccc1)C2`, 1.47%.
Same read-out and setting: to `CCCCCCCC/C=C\CCCCCCCCN` belongs 14.6%; to `N#CCC(=O)NN`, -4.42%.
Same read-out and setting: to `C#C[C@]1(O)CC[C@H]2[C@@H]3CCC4=CC(=O)CC[C@@H]4[C@H]3CC[C@@]21CC` belongs -3.73%; to `CN1CCC(OC(c2ccccc2)c2ccccc2)CC1`, -1.81%; to `CCN[C@@H]1C[C@H](N)[C@@H](OC2OC(CN)=CCC2N)[C@H](O)[C@H]1O[C@H]1OC[C@](C)(O)[C@H](NC)[C@H]1O` (stereo partly specified), 16.3% [at 0.597 µM].
Regarding `O=C(c1ccc(F)cc1)C1CCN(CCn2c(=S)[nH]c3ccccc3c2=O)CC1`, the “activity change, negative = cytotoxicity” value was -3.94%.
Consider `CC(=O)N[C@@H](CCC(=O)O)C(=O)O`, for which the “activity change, negative = cytotoxicity” value is 1.98%.
In the case of `CCCc1ncc(C[n+]2ccccc2C)c(N)n1`, the “activity change, negative = cytotoxicity” value was -2.98%.
On to `COc1cc(O)c(C(=O)c2ccccc2)cc1S(=O)(=O)O`, for which the “activity change, negative = cytotoxicity” value was 9.06%.
As to `CCN(CC)CCOC(=O)C1(c2ccccc2)CCCC1`, the “activity change, negative = cytotoxicity” value was -0.883%.
The same measure, in the same setting: to `CCC(Cc1c(I)cc(I)c(N)c1I)C(=O)O` (stereo unspecified) belongs -1.77%.
Take `OC[C@H]1O[C@@H](Oc2ccc(O)cc2)[C@H](O)[C@@H](O)[C@@H]1O`: the “activity change, negative = cytotoxicity” value was 13.8%.
Consider `Cc1cccc(C)c1NC(=O)CN1CCCCCC1`, for which the “activity change, negative = cytotoxicity” value was 12.1%.
`Nc1ccc(S(=O)(=O)NCc2ccccc2)cc1`: the “activity change, negative = cytotoxicity” value is -7.33%.
Consider `CCc1oc2ccccc2c1C(=O)c1cc(I)c(O)c(I)c1`, for which the “activity change, negative = cytotoxicity” value was -6.67%.
Still for that read-out and setting: the value for `O=C(O)CCNC(=O)c1ccccc1` was -7.12%.
Same read-out and setting: the value for `CCCCC(CC)COC(=O)/C=C/c1ccc(OC)cc1` (stereo unspecified) was 4.47%.
On the same count and under the same terms, the value for `COc1cc(NS(=O)(=O)c2ccc(N)cc2)ncn1` was -0.878%; that for `C[C@]12CCC(=O)C=C1C=C[C@@H]1[C@@H]2CC[C@@]2(C)[C@H]1CC[C@@]21CCC(=O)O1` was -8.54%.
On to `Cc1ccc2c(Br)cc(Br)c(O)c2n1`, for which the Potency is 16.8 µM (active).
With `C=C[C@@]1(C)CC(=O)[C@]2(O)[C@@]3(C)[C@@H](O)CCC(C)(C)[C@@H]3[C@H](O)[C@H](OC(C)=O)[C@@]2(C)O1`, the “activity change, negative = cytotoxicity” value was -3.01%.

The record behind these values is PubChem BioAssay (NCATS).
